# CBX7 inh: CBX7 inhibition, primary AlphaScreen | O95931 | AlphaScreen His6-CBX7 / biotin-H3K27me3 peptide binding; stronger effect = lower value | normalised signal (fraction of DMSO) (no concentration beside the values) | actives 1.1% (n = 66,000) | AID 1224903; in the data active = normalised signal below about 0.5
# Target sequence (O95931 whole entry, looked up): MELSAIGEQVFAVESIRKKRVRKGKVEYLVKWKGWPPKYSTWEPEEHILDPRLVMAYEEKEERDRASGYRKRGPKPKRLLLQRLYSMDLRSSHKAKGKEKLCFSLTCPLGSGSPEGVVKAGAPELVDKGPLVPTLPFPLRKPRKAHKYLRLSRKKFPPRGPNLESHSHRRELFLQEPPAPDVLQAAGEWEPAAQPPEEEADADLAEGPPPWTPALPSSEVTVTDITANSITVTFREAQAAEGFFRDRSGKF
# * hit, by the source's call; ! = not confirmed by another sample. Many of the other results were omitted from the sample, so hits are more common in it than they were.
SMILES,CBX7 inh
Cc1ccc(-c2nc3cnccn3c2Nc2c(C)cccc2C)s1,1.2
CCOc1ccccc1NC(=O)CSc1nccn1-c1cccc(C)c1,0.76
COc1ccc(Cl)cc1NC(=O)c1c(NCc2ccccn2)sc2c1CCC2,0.96
COc1ccc(-c2csc(Nc3ccccc3OC)n2)cc1F,1
CC1CCCN(S(=O)(=O)c2ccc(C(=O)Nc3nnc(C4CC4)o3)cc2)C1 (configuration not stated),0.6
O=C(CN1C(=O)CCSc2ccccc21)NCCN1CCOCC1,1
c1ccc(-c2csc(Nc3ccc4c(c3)OCO4)n2)cc1,0.37*!
COc1ccc2c(c1)c(CC(=O)Nc1ccccn1)c(C)n2C(=O)c1ccc(Cl)cc1,0.41*
O=C(Nc1nc(-c2ccncc2)cs1)c1ccc(S(=O)(=O)N2CCOCC2)cc1,0.97
COc1ccc(OC)c(NC2c3ccccc3C(=O)N2c2ccc(Cl)cc2)c1 (configuration not stated),0.64
CCOC(=O)c1cnc2ccc(OC)cc2c1Nc1ccccc1C(=O)O,1.1
Cc1ccnc(NS(=O)(=O)c2ccc(NC(=O)c3ccc(C)c(C)c3)cc2)n1,1
CCc1cc2c(C)cc(=O)oc2c(CN2CCCCCC2)c1O,0.96
COc1ccc(-c2nc(-c3ccccc3)c(-c3ccc(Sc4ccccc4)cc3)[nH]2)cc1OC,0.73
Cc1cccc(NC(=O)CSc2nnc(CNC(=O)c3c(F)cccc3Cl)o2)c1,1.1
O=C(Nc1nc(-c2ccc(Cl)cc2)cs1)c1ccc2c(c1)OCO2,1.1
Cc1nc2c(C(=O)NC3CC3)cnn2c(C)c1Cc1ccccc1Cl,0.93
CCOC(=O)c1ccc(NC(=O)CSc2nnc(-c3ccncc3)n2-c2ccccc2)cc1,1
CCc1cc(-c2[nH]ncc2-c2ccc3c(c2)OCCO3)c(O)cc1OC,0.38*
Cc1ccc(Nc2c(-c3ccccn3)nc3cc(C)ccn23)cc1,0.00096*
COc1ccc(C(=O)Nc2cccc(-c3nc4ccccc4o3)c2)cc1OC,1.3
CCOc1cccc2sc(NC(=O)c3ccc(S(=O)(=O)N4CCCc5ccccc54)cc3)nc12,1.2
CCN(CC)CC(O)Cn1c(C)c(C)c2ccccc21 (configuration not stated),0.97
CN(C)S(=O)(=O)c1ccc(C(=O)Nc2nnc(-c3ccc(F)cc3)o2)cc1,0.044*
CCCCN(C)CCCNC(=O)c1cc(Nc2ccccc2OC)nc2ccccc12,1.2
SMILES,CBX7 inh
Cc1ccccc1OCC(=O)Nc1ccc(Cl)c(-c2nc3cc(Cl)ccc3o2)c1,1
O=C(Nc1ccccn1)c1nc[nH]c1C(=O)O,0.3*
COc1ccc(S(=O)(=O)N2CCCCC2c2cccnc2)cc1 (configuration not stated),0.96
Cc1c(NC(=O)c2ncn[nH]2)cccc1-c1nc2ccccc2s1,0.18*
c1ccc(-c2nnc3ccc(N4CCCC4)nn23)cc1,0.94
CCOC(=O)COc1ccccc1/C=C/c1ccc2cccc(OCc3ccccc3)c2n1,1.2
CC1CCCN(Cc2c(O)ccc3cc(-c4nc5ccccc5[nH]4)c(=O)oc23)C1 (configuration not stated),0.82
CCNc1ccc(Br)cc1-c1nc2ccccc2n(CC)c1=O,0.27*
CCCCN(C)S(=O)(=O)c1ccc(C(=O)Nc2nnc(-c3ccc(Cl)s3)o2)cc1,0.98
Cc1ccc(N2CC(C(=O)NCc3ccc4c(c3)OCO4)CC2=O)cc1C (configuration not stated),1
COc1ccccc1CNc1ccc2c(c1)ncn2C(C)(C)C,0.66
CN(c1ccc(F)cc1)S(=O)(=O)c1ccc2[nH]cc(C(=O)NC3CCCC3)c(=O)c2c1,0.91
O=C(Cn1cc(S(=O)(=O)c2ccc(F)cc2)c(=O)c2cc(F)ccc21)Nc1ccccc1,0.85
CC(NC(=O)C1CCN(S(=O)(=O)c2cccc3cccnc23)CC1)c1ccccc1 (configuration not stated),1
Cc1ccc(-c2ccc(=O)n(CCC(=O)NCCN3CCCCC3C)n2)cc1 (configuration not stated),1
O=C(NCc1ccccn1)c1ccc2c(=O)n(CCc3ccccc3)c(=O)[nH]c2c1,0.9
COc1ccc(OCCCCCCc2c(C)n[nH]c2C)cc1,0.43*
Cc1c(Cl)cccc1Nc1nc(-c2ccccn2)cs1,0.47*
O=C(O)c1c[nH]c2ccc(S(=O)(=O)N3CCCCC3c3cccnc3)cc2c1=O (configuration not stated),0.4*
COc1ccc2nc(N3CCC(C(=O)NCc4ccc(F)cc4)CC3)sc2c1,1.1
Cc1ccc(C2CC(C(F)(F)F)n3nc(C(=O)Nc4cccnc4)cc3N2)cc1 (configuration not stated),0.91
CSCCC1(C(=O)O)NC(c2ccc(O)cc2O)C2C(=O)N(Cc3ccccc3)C(=O)C21 (configuration not stated),1
Cc1ccc(NS(=O)(=O)c2ccc3c(c2)n(C)c(=O)c(=O)n3C)cc1F,0.84
COc1ccc(CN(C)CCc2ccccn2)cc1OCc1ccccc1,0.72
Fc1ccc(Nc2c(-c3ccccc3)nc3ccccn23)cc1,1
SMILES,CBX7 inh
CCOC(=O)c1cnc2ccc(Cl)cc2c1Nc1ccc(OC)c(OC)c1,0.9
Cc1ccc(Cn2cc(C(=O)c3ccccc3)c(=O)c3cc(C)ccc32)cc1,0.44*
CCCn1cnc2cc(NCc3ccccc3OCC)ccc21,0.91
CCOC(=O)N1CCC(Nc2c(N3CCC(Cc4ccccc4)CC3)c(=O)c2=O)CC1,0.99
COC(=O)c1c[nH]n2c(=O)c(Cc3ccccc3F)c(C)nc12,1.2
CCN(Cc1ccccc1)S(=O)(=O)c1ccc2oc(C(=O)O)c(C)c2c1,1.2
CCn1c(=O)cc(OCC(=O)Nc2ccc(OC)c(Cl)c2)c2ccccc21,1
COC(=O)c1c[nH]n2c(NC3CCCC3)c(-c3ccc(F)cc3)nc12,0.28*
COc1ccc(S(=O)(=O)N2CCCCC2)cc1C(=O)Nc1ccccc1,1
CC(NC(=O)C(=O)NCCN(C)C)C(c1cccs1)N1CCN(C)CC1 (configuration not stated),0.96
COc1ccccc1Nc1nc(-c2sc(NC(C)=O)nc2C)cs1,0.94
O=c1[nH]cnc2nn(-c3ccccc3)nc12,1.2
CC1(C)CC(=O)c2cc(C(=O)Nc3cccc(Cl)c3)c(=O)n(-c3ccccc3)c2C1,1
CCc1ccc(C(=O)CC2(O)C(=O)N(Cc3ccc(Cl)cc3)c3ccccc32)cc1 (configuration not stated),0.42*
CCOc1ccc(-c2nc(C#N)c(NCCCOC)o2)cc1,0.86
Cc1ccn2c(-c3csc(Nc4cccc(C(=O)O)c4)n3)c(C)nc2c1,0.79
COc1cccc(Nc2nc(-c3ccc(OC)c(Br)c3)cs2)c1,0.7
CCCCC(=O)Nc1cccc(-c2csc(-c3ccccc3)n2)c1,1.1
COCCN1Cc2cccc(C(=O)Nc3ccc(C(=O)OC)cc3)c2C1=O,1
CCc1nnc(NC(=O)c2ccc(S(=O)(=O)N3CCCC(C)C3)cc2)o1 (configuration not stated),0.64
Cc1ccccc1Nc1nc(-c2c(C)nc3sccn23)cs1,0.4*!
Cc1cccc(Nc2nc(-c3ccccn3)cs2)c1,0.16*
CCc1nnc(NC(=O)Nc2ccc3c(c2)N(C)C(=O)CS3)s1,1
COc1cc2[nH]c(=O)n(CCCC(=O)NCc3ccc4c(c3)OCO4)c(=O)c2cc1OC,1
COc1cc(OC)cc(-c2nc(-c3ccccc3)c(-c3ccc(Cl)cc3)[nH]2)c1,0.56
